Laboratory results taken from PubChem BioAssay AID488837 (National Center for Advancing Translational Sciences (NCATS), 2010).
About 20 (0.006%) of roughly 330,000 compounds were called active. Inconclusive results (about 1%) are left out. Calls follow the shape of the dose curve; as a rule, active = well fitted inhibition curve with a large enough effect; inconclusive = small, poorly fitted or top-dose-only effect, or effect the other way; inactive = flat fitted curve, though single readings scatter. The full list was thinned out, with actives kept by preference.

What follows are compounds tested against Protein phosphatase EYA2 (Homo sapiens) (UniProt O00167) (assay: qHTS Assay for Inhibitors of the Phosphatase Activity of Eya2). Details: recombinant Eya2, OMFP fluorescence dephosphorylation (OMFP is methylfluorescein phosphate); series mostly up to 76.9 µM; activity, negative = inhibition: at the top concentration.
Description: The Eya family of proteins are essential co-activators of the Six1 transcription factor. Six1 is a developmental gene that is abnormally re-expressed in a large percentage of breast cancers. This over-expression plays a causal role in the initiation and metastatic development of breast cancers. The Eya family of proteins was also found to contain a unique HAD phosphatase domain with protein tyrosine phosphatase activity which can potentially play a role in Six1-mediated breast tumorigenesis. […] We have developed and optimized a 1536 well fluorescence-based HTS assay targeting the phosphatase activity of Eya2. Inhibitors found against Eya2 could serve as potential therapeutic tools to inhibit Six1-mediated breast tumorigenesis and to increase the efficiency of radiation and certain chemo therapy. These inhibitors could also be used as chemical probes to study the function of Eya2's phosphatase activity and its role in Six1-mediated breast tumorigenesis.
The Eya2 enzyme was kindly provided by the laboratory of Dr. Rui Zhao. The 3-O-methyl-fluorescein phosphate (OMFP) substrate and all buffer reagents were purchased from Sigma Aldrich. qHTS Assay Setup: 1. Buffer- 50 mM HEPES pH 7.5, 50 mM NaCl, 5 uM MgCl2, 0.05% BSA, 1 mM DTT. 2. OMFP Stock- 10 mM solution prepared in 100% DMSO and stored in single use aliquots at -20C. Assay Procedure- 1. Dispense 1.5 ul per well of Eya2 at 0.2 uM in black medium binding 1536 well Greiner plate 2. Transfer 23 nl of compound and control compound (EGTA) to plate 3. Incubate at ambient for 10 minutes 4. Dispense 1.5 ul per well of OMFP at 50 uM 5. Incubate at ambient for 10 minutes 6. Read on ViewLux using Excitation = 485 nm, Emission = 525 nm
% is scaled to controls: 0 for no effect and ±100 for the full control effect; potency is read from the fitted curve at half-maximal effect.

Chain of Protein phosphatase EYA2 (Homo sapiens) (O00167 whole entry, looked up, the tested form may be a part): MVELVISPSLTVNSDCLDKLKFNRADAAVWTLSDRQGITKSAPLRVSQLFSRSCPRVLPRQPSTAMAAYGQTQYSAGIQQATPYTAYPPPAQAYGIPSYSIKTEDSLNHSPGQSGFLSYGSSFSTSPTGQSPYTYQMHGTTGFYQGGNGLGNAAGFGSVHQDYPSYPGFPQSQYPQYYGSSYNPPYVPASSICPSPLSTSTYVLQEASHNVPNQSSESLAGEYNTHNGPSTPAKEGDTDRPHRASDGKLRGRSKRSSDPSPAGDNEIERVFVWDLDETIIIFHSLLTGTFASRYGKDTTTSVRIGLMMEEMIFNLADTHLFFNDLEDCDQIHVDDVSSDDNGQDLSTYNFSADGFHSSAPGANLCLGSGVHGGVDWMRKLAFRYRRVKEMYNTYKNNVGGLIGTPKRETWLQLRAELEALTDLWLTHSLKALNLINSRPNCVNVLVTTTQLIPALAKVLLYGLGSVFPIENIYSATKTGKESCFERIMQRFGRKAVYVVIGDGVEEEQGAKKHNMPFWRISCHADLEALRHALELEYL

Compound	activity, negative = inhibition	Potency
O=S(=O)(Nc1ccccc1Cl)c1cccc2nsnc12	2.19% (inactive)	–
COc1ccc(C(C#N)Nc2ccc(C)cc2)cc1 (stereo not given)	-10.6% (inactive)	–
C=CCC1(CC=C)CCCN1C(=O)c1cc(COc2ccc(-n3cncn3)cc2)on1	-4.12% (inactive)	–
OCc1n[nH]c(CO)n1	-15% (inactive)	–
CC1=CC2=NC(=O)CC(C)(C(=O)N(CC(=O)NC(C)(C)C)Cc3ccccc3)N2C=C1 (stereo not given)	13.6% (inactive)	–
COc1ccc(-c2nc3ccccc3n2CCC(C)C)cc1OC	-6.08% (inactive)	–
COc1ccc(OC)c2c1sc(=NC(=O)CN1C(=O)CCC1=O)n2C	-8.43% (inactive)	–
Cc1cccc(C)c1NC(=O)C1CCCN1C(=O)OC(C)(C)C (stereo not given)	-28.3% (inactive)	–
C=CCOc1ccc(C(=O)Nc2ccccc2C(=O)N2CCCC2)cc1	-9.4% (inactive)	–
N/C(=N\OS(=O)(=O)c1cccc([N+](=O)[O-])c1)c1ccncc1	6.35% (inactive)	–
COCc1cc(=O)[nH]c(SC)n1	-1.78% (inactive)	–
Cc1ccccc1-n1nnnc1SCCCC(=O)c1ccc(F)cc1	2.34% (inactive)	–
Cc1snc(SCc2c(F)cccc2Cl)c1C#N	3.84% (inactive)	–
CC(C)(C)c1cc2cccnc2n1Cc1ccccc1	-13.3% (inactive)	–
CCOc1ccc(NC(=O)C(C)N2C(=O)c3ccccc3C2=O)cc1 (stereo not given)	-3.16% (inactive)	–
O=S(=O)(Nc1ccc2nc(-c3ccco3)[nH]c2c1)c1ccccc1	1.38% (inactive)	–
CC(O)c1cccc(NC(=O)Cc2cccc3ccccc23)c1 (stereo not given)	-2.93% (inactive)	–
Cc1ccc(OCc2nnc(NC(=O)OCC(C)C)s2)cc1	-17.8% (inactive)	–
COc1ccc(C(=O)OCc2cc(=O)n3ccsc3n2)cc1F	0.907% (inactive)	–
CCOc1cc(-c2noc(CCCC(=O)NC3CCCCC3)n2)ccc1OC	13.3% (inactive)	–
N#C/C(=C\N1CCOCC1)S(=O)(=O)c1ccc(Cl)cc1	1.29% (inactive)	–
Cc1ccc(NC(=O)CCNC(=O)c2ccc([N+](=O)[O-])cc2)cc1S(=O)(=O)N1CCOCC1	12.8% (inactive)	–
CCN1CCN(c2nc(Nc3cc(OC)ccc3OC)nc(Nc3cc(OC)ccc3OC)n2)CC1	-6.37% (inactive)	–
c1cc(-n2cnnn2)ccc1NC1=NCCC1	21.4% (inactive)	–
CN(C)CCOc1cccc(Br)c1	-8.41% (inactive)	–

Compound	activity, negative = inhibition	Potency
C#CCOCCOCCOCCNc1nc(N2CCN(C(=O)CCCCCCCCCCNC(=O)[C@H](CCCCN)n3cc(C)nn3)CC2)nc(N2CCN(C(=O)CCCCCCCCCCNC(=O)[C@H](CO)n3cc(CCCSC)nn3)CC2)n1	-28% (inactive)	–
Cc1cc(C(F)F)nn1CC(=O)NC1CCCCCC1	-2.98% (inactive)	–
CC(C)(O)C#Cc1ncc(C(F)(F)F)cc1Cl	-2.8% (inactive)	–
N#CCSc1nc(-c2ccccc2)nc2ccc(F)cc12	-3.1% (inactive)	–
Cc1ccc(CC2C(=O)N(c3ccc(F)cc3)C(=O)C2C)cc1 (stereo not given)	6.36% (inactive)	–
Cn1c2ccc(F)cc2c2nnc(NN)nc21	-2.6% (inactive)	–
CN1CCN(C(=O)c2ccccc2NC(=O)COc2ccccc2Cl)CC1	-9% (inactive)	–
O=C(NCCCCO)C(F)(F)C(F)(F)C(F)(F)C(=O)NCCCCO	-6.32% (inactive)	–
O=C(COc1ccc([N+](=O)[O-])cc1)Nc1cccc(C(=O)Nc2ccccc2C(=O)O)c1	-10.2% (inactive)	–
Cc1noc(NS(=O)(=O)c2ccc(NC(=O)c3oc4ccc(F)cc4c3C)cc2)c1C	3.85% (inactive)	–
O=C(Cc1ccccc1Cl)N1CCN(c2ccccn2)CC1	-2.3% (inactive)	–
CSc1cccc(NC(=O)CN2C(=O)COc3ccc(S(=O)(=O)N4CCOCC4)cc32)c1	-9.82% (inactive)	–
COC(=O)c1ccc(CSc2ccc3nnc(-c4ccccc4)n3n2)o1	11.8% (inactive)	–
CSc1ccc(Cl)c(C(=O)OCC(=O)N2CCNC2=O)c1	-9.57% (inactive)	–
CCCCCCCNc1nc(Cl)nc(NCCO)n1	1.64% (inactive)	–
Nc1ncnc2c1c(I)cn2[C@@H]1C[C@H](N)[C@@H](O)[C@H]1O	-3.77% (inactive)	–
CC(C)NC(=O)NCCCCCCS(C)=O (stereo not given)	3.21% (inactive)	–
Cc1ccc(CCn2c3c(c4ccccc42)CN(C)CC3)cn1	-5% (inactive)	–
CCOC(=O)C1CN(S(=O)(=O)c2ccc(F)cc2)C1	2.46% (inactive)	–
CCOc1ccc(CCNC(=O)COC(=O)c2ccc(F)c(S(=O)(=O)N3CCOCC3)c2)cc1OCC	1.23% (inactive)	–
Cc1c(C#N)c2ncn(CC#N)c(=O)c2n1-c1ccccc1	-8.63% (inactive)	–
COC(=O)C1CCCCN1C(=O)c1ccc(OC2CCN(C(C)=O)CC2)c(OC)c1 (stereo not given)	-0.803% (inactive)	–
COC(=O)[C@]1(Cc2ccccc2)N[C@H](CN(C)S(=O)(=O)c2ccc(OC(F)(F)F)cc2)[C@@H]2C(=O)N(Cc3ccccc3)C(=O)[C@@H]21	1.09% (inactive)	–
CN(C)S(=O)(=O)c1ccc(N2CCCC2)c(C(=O)NCc2ccccc2)c1	15.5% (inactive)	–
O=C(NCc1cc(C(F)(F)F)cc(C(F)(F)F)c1)C1CC(c2cccc(F)c2)=NO1 (stereo not given)	-8.95% (inactive)	–

Compound	activity, negative = inhibition	Potency
C#CCOCCOCCOCCNc1nc(N2CCN(C(=O)CCCCCCCCCCNC(=O)[C@H]([C@@H](C)CC)n3cc(CCCCN=C(N)N)nn3)CC2)nc(N2CCN(C(=O)CCCCCCCCCCNC(=O)[C@H](CO)n3cc(CCCSC)nn3)CC2)n1	–	31.6 µM (active)
CCC1Sc2ccc(S(=O)(=O)CCC(=O)NCc3cccs3)cc2NC1=O (stereo not given)	3.37% (inactive)	–
O=S1(=O)CCC(NC(=S)SCc2ccccc2Br)C1 (stereo not given)	-11.2% (inactive)	–
O=C(CNC(=O)OCc1ccccc1)Oc1cc2oc(=O)cc(-c3ccccc3)c2cc1Cl	-1.8% (inactive)	–
CN(C(=O)CSc1nnc(-c2n[nH]c3ccccc23)o1)c1ccccc1	-8.32% (inactive)	–
COn1c(=O)c(=O)n(OC)c2ccccc21	-1.64% (inactive)	–
Cn1c(-c2ccc(F)cc2)cc2onc(-c3ccccc3Cl)c2c1=O	-4.03% (inactive)	–
COc1cc(C)c(S(=O)(=O)N2CCOCC2)c(C)c1C	-7.22% (inactive)	–
CN(C)/C(CN1CCCCC1)=C1\N=C(c2ccccc2)OC1=O	-3.09% (inactive)	–
Cc1cc(C)c(C)c(S(=O)(=O)N[C@@H](C)C(=O)OC(C)C(=O)NC(N)=O)c1C (stereo not given in full)	11.7% (inactive)	–
CCN(CC)P(=O)(C(NC(=O)OC)C(F)(F)C(F)(F)C(F)(F)C(F)F)N(CC)CC (stereo not given)	-3.75% [at 15.4 µM] (inactive)	–
CCOc1cc(/C=C2/N=C(c3ccc(C(C)(C)C)cc3)OC2=O)cc(Cl)c1OS(C)(=O)=O	6.4% (inactive)	–
COc1ccc(OCCCC(=O)Nc2cccc(S(=O)(=O)N3CCCCCC3)c2)cc1	4.7% (inactive)	–
CC(=O)/C(C)=N/O	3.95% (inactive)	–
CCCCn1c(N)c(N(CC(C)C)C(=O)c2ccc(Br)o2)c(=O)[nH]c1=O	-5.18% (inactive)	–
CCC(CC)C(=O)Nc1ccc(S(=O)(=O)Nc2nccs2)cc1	-10.9% (inactive)	–
O=C(CSc1ccccc1F)NC1CCS(=O)(=O)C1 (stereo not given)	-4.96% (inactive)	–
CCC(=O)Nc1cc(C(F)(F)F)ccc1N1CCCC1	-2.4% (inactive)	–
COc1ccc(-n2nc3c(c2NC(=O)c2ccc(N4C(=O)CCC4=O)cc2)CSC3)cc1	4.7% (inactive)	–
CSc1ccccc1N1CCN(CCCCCC(=O)NC2CCCc3ccccc32)CC1 (stereo not given)	-6.18% (inactive)	–
CCc1cccc(C)c1N1C(=O)CN(Cc2ccccc2)C1=S	-6.41% (inactive)	–
O=C(OC1CCOC1=O)c1ccc(-c2nc3ccccc3s2)s1 (stereo not given)	-34.3% (inactive)	–
CCOc1ccc(CCNC(=O)CN2C(=O)NC3(CCc4ccccc43)C2=O)cc1OCC (stereo not given)	14% (inactive)	–
Cc1cccc(C)c1NC(=S)N1CCCCCC1	-3.85% (inactive)	–
CC1CC2C3CCC4=CC(=O)C=C[C@]4(C)[C@@]3(F)[C@@H](O)C[C@]2(C)[C@@]1(O)C(=O)CO (stereo not given in full)	-0.431% (inactive)	–

Compound	activity, negative = inhibition	Potency
N#CCC(=O)NC(=O)NCC1CC1	0.0591% (inactive)	–
COc1ccc(-c2cc(C(F)(F)F)nc(S(C)(=O)=O)n2)cc1OC	-7.48% (inactive)	–
CCCN1Cc2cccc(C(=O)Nc3ccc(S(=O)(=O)N4CCCCCC4)cc3)c2C1=O	14.1% (inactive)	–
C=CCC[C@@H](Cc1ccc(F)cc1)C(=O)OC[C@H](Cc1c[nH]c2ccccc12)NC(=O)[C@@H](CC=C)CC(=O)N(CCO)Cc1ccccc1	-1.4% (inactive)	–
O=S(=O)(c1ccc(Cl)cc1)c1nc(-c2ccccc2F)oc1NCCN1CCOCC1	-12.3% (inactive)	–
C#CCOCCOCCOCCNc1nc(N2CCN(C(=O)CCCCCCCCCCNC(=O)Cn3cc(CCCCCN)nn3)CC2)nc(N2CCN(C(=O)CCCCCCCCCCNC(=O)[C@H](CO)n3cc(CCCSC)nn3)CC2)n1	-3.97% (inactive)	–
Cc1ccc(C2(C(F)(F)F)N=C3Sc4cc(C)cc(C)c4N3C(=O)N2)cc1 (stereo not given)	-0.482% (inactive)	–
N=c1ccn(CC(=O)NC(N)=O)c2ccccc12	-0.642% (inactive)	–
Cc1nnnn1/C(=C\c1ccccc1)C(=O)OCC(=O)N1CC2(C)CC1CC(C)(C)C2 (stereo not given)	-9.54% (inactive)	–
COc1ccc(CCc2nnc(CCC(=O)NCc3cnn(-c4ccccc4C)c3)o2)cc1	-10.2% (inactive)	–
CCc1noc(C)c1C(=O)N1CCCSC1=Nc1ccccc1OC	-2.86% (inactive)	–
COc1cc(NC(=O)c2ccccc2NS(=O)(=O)c2ccc(Cl)s2)cc(OC)c1	2% (inactive)	–
CSCCC(NS(=O)(=O)c1ccc2c(c1)oc(=O)n2C)C(=O)NCc1ccccc1 (stereo not given)	2.62% (inactive)	–
Cc1cc(=O)[nH]c(N/N=C/c2c(C)nn(-c3ccccc3Cl)c2Cl)n1	-26.3% (inactive)	–
O=C(NC1CCCC1)C(c1ccco1)N(C(=O)c1ccco1)c1ccc(F)cc1 (stereo not given)	11.4% (inactive)	–
O=S(=O)(/C=C/c1ccccc1)NCCc1ccccn1	-14.7% (inactive)	–
CCN(CC)c1ccc(S(=O)(=O)N2CCOCC2)cc1NC(=O)CSc1cccc[n+]1[O-]	-1.83% (inactive)	–
CN(C)C(=O)CCc1ccc2c3c([nH]c2c1)[C@]1(C)[C@@H](C(=O)N2CCOCC2)C[C@H](CC(=O)NCCc2ccccn2)C(=O)N1CC3	-11.1% (inactive)	–
Cc1ccc(S(=O)(=O)N2CCC(Oc3ccc(-n4cnnn4)cc3)CC2)cc1	-2.01% (inactive)	–
CCn1ccnc1CN(C)C(=O)c1ccc2nc(Cc3ccc(OC)cc3)oc2c1	-2.13% (inactive)	–
CC(CC(=O)Nc1ccc(F)cc1F)S(=O)(=O)c1ccc2c(c1)NC(=O)CO2 (stereo not given)	-7.4% (inactive)	–
Cc1ccc(-n2cc(CN(C)Cc3nccn3C)c(-c3cccc(C)c3)n2)cc1	-7.18% (inactive)	–
Cc1cccc(Nc2nnc(SCC(=O)c3c(N)n(C4CC4)c(=O)[nH]c3=O)s2)c1C	4.01% (inactive)	–
Clc1cccc(Cl)c1Cn1nnc(-c2cccs2)n1	6.83% (inactive)	–
N#Cc1cccc(OC(=O)c2ccc3c(=O)n4c(nc3c2)CCC4)c1	9.42% (inactive)	–
